Compound activity as filed in PubChem.
Shown are actives, neighbours in structure and some others; about 0.91% of the full set was active somewhere.
RECQ1 inh: inhibitors of human RECQ1 DNA helicase. P46063. RECQ1 DNA unwinding, red fluorescence kinetic read. 0.54% of 240,000 active. Potency, µM (top dose mostly 57.3 µM), without a hit: at the highest dose activity, negative = inhibition, usual class: inhibitors;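 further: plate controls were vehicle for no effect and no enzyme for full effect; nearly all actives have a fitted effect of over 30% in size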
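RECQ1T1 50 nM; forked duplex (20 bp + 30-nt ss tails) 200 nM, ATP 2 mM final; pH 8.0, 2 mM MgCl2, 2.5 ug/ml poly(dI-dC); 15 min compound preincubation; discontinuous kinetic read over 2 h at RT.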
APEX1 inh: blocks human APE1 abasic DNA cleavage; AID 2517; P27695; 0.35% of 350,000 active; recombinant APE1, TAMRA/BHQ-2 abasic DNA cleavage fluorescence; Potency, µM (top dose mostly 65.8 µM), for inactives: at the top dose activity change, negative = inhibition, most hits filed as inhibitors;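 further: plate controls were vehicle for no effect and reference inhibitor for full effect; nearly all actives have a fitted effect of over 55% in size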
Target sequence (P27695 whole entry, looked up): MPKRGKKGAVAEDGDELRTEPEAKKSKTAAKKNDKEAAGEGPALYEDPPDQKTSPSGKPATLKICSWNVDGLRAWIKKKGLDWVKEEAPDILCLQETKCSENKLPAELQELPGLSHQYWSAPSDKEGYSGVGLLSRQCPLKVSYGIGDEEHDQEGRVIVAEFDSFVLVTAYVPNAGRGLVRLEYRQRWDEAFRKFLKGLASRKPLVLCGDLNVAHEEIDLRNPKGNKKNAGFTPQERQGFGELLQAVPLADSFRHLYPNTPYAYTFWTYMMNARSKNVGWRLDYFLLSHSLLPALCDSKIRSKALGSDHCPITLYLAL
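Compound pre-exposure to 0.75 nM APE1, 15 min at ambient temperature. Reaction initiated with 50 nM TAMRA/BHQ-2 THF substrate, read immediately in kinetic mode, 525 nm excitation, 598 nm emission.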
BLM helicase inh: Bloom syndrome helicase (human) inhibition; P54132; Potency, µM (doses to about 56.1 µM), for the others: at the top dose activity change, negative = inhibition, hits mostly inhibitors; 0.2% of 350,000 active; recombinant BLM DNA unwinding, fluorescence dequenching;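 further: plate controls were vehicle for no effect and no enzyme for full effect; nearly all actives have a fitted effect of over 35% in size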
TR SRC2 fluor cs: alters Texas Red total fluorescence, flagging assay interference | TRb/SRC2 Texas Red total fluorescence interference | Potency, µM (series often up to 106 µM), for inactives: top-dose fluorescence change, negative = quenching | 0.29% of 280,000 active; active means well fitted curve in either direction with a large enough effect; inconclusive means small, poorly fitted or top-dose-only effect
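Flags fluorescent or light-absorbing compounds by total fluorescence, S + 2P, at 555 nm excitation and 632 nm emission. Mixture: 20 nM Texas Red SRC2 peptide, 0.6 uM human TRb LBD, 1 uM T3, 5% DMSO; compound exposure 5 h at ambient temperature.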
WRN helicase inh: blocks human WRN helicase | WRN helicase unwinding, fluorescent forked duplex, kinetic | AID 651768 | Q14191 | 0.46% of 360,000 active | Potency, µM (top dose mostly 114 µM), for the others: at the highest dose activity change, negative = inhibition, hits mostly inhibitors; further: nearly all actives have a fitted effect of over 55% in size
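Kinetic red-fluorescence monitoring (525/598 nm) tracks WRN helicase activity after 100 nM fluorophore-quencher forked duplex and 2 mM ATP are added to 20 nM enzyme pretreated 15 min at room temperature with compound.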
TRb-SRC2 inh: disrupts binding of human TR beta to SRC2; P10828; TRbeta-SRC2 peptide binding, fluorescence polarization; receptor liganded with 1 µM T3; Potency, µM (top dose mostly 106 µM), for inactives: at the top dose activity change, negative = inhibition, most hits filed as inhibitors; 0.065% of 280,000 active;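 further: plate controls were bound peptide for no effect and peptide without receptor for full effect; nearly all actives have a fitted effect of over 50% in size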
Target sequence (P10828 whole entry, looked up): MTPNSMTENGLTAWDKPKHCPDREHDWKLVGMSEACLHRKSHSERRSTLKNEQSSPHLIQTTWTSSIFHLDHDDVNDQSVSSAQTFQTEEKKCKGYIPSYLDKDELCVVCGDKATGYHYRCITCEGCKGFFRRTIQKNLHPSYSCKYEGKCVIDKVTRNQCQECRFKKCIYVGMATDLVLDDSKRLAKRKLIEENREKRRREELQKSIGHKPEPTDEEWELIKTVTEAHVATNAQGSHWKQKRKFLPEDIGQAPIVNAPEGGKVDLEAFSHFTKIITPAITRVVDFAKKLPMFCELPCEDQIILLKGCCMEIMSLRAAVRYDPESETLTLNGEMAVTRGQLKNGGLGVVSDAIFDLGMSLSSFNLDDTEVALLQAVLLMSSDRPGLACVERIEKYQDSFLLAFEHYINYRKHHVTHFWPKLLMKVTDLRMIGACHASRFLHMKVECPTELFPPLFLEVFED
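TRb LBD 0.6 uM + Texas Red SRC2 peptide 20 nM, 1 uM T3, Tris buffer w/ 5% DMSO; compound pinned, 5 h RT; FP read ex 555/em 632; normalized to unbound and bound controls.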
The depositor's hits bear a star; i = inactive; ? = inconclusive; · = no result given; ! = a repeat was not active; [ ] = dose if it differs, or a comment. Unless noted, the call rests on the fitted dose curve; in most records, active means well fitted curve in the direction sought with a large enough effect; inconclusive means small, poorly fitted or top-dose-only effect, or another doubt; inactive means no such curve, though single readings can be large; an effect the other way counts as inactive or inconclusive. Unless noted, on the % scale 0 is the no-effect control and ±100 the full control effect; potency means the concentration at half of the fitted maximal effect.

SMILES | RECQ1 inh | APEX1 inh | BLM helicase inh | TR SRC2 fluor cs | WRN helicase inh | TRb-SRC2 inh
CN(C)[C@@H]1C(=O)C(C(=O)NCN2CCCC2)=C(O)[C@@]2(O)C(=O)C3=C(O)c4c(O)cccc4[C@@](C)(O)C3C[C@@H]12 (stereo partly specified) | · | 7.9µM* | · | · | · | ·
CC1=CC(=O)c2c(O)ccc(O)c2C1=O | 3.5µM* | 2µM* | 18µM* | 22µM*[quencher] | · | -23%
COc1ccccc1OCCOc1ccc(/C=C2\C(=N)N3N=C(S(C)(=O)=O)SC3=NC2=O)cc1 | · | 21µM* | -11% | · | -18%[11.6 µM] | ·
CCCC(=O)Nc1ccc2c(c1)nc(CN1CCN(C(=O)OCC)CC1)n2C(C)C | · | · | -2% | 100µM*[quencher] | · | -13%
COC1=CC(=O)C=C(OC)C1=O | i | -1% | -9% | 0% | 45µM* | 11%
N#Cc1c(SCC(=O)Nc2nccs2)sc2c(O)cc(=O)[nH]c12 | · | 12% | -30% | · | 56µM* | ·
Cc1ccc2[nH]c(=O)c(CN(C(=O)c3cccc(Cl)c3)C(C)(C)C)cc2c1 | · | · | -9% | 32µM*[quencher] | · | -18%[53 µM]
CCOC(=O)c1c(NC(=O)COc2ccc(Br)cc2)sc2c1CCCC2 | · | · | -5% | -2% | · | 12%
COc1ccc2ccc3c(c2c1)N=CC1(O3)N(C)c2ccccc2C1(C)C (stereo unspecified) | ? | -7% | -8% | ? | 79µM* | 28µM*
O=C(CN1C(=O)S/C(=C/C=C/c2ccccc2)C1=O)Nc1ccc(C(=O)O)cc1 | i | 4% | -13% | -2% | -30% | 4%
CC1=C(C(=O)Nc2ccc(C)cc2Cl)C2(CCCCC2)OC1=O | · | · | -21% | 0.0056µM*[quencher] | · | -13%
Cc1cc(C)c(S(=O)(=O)Nc2ccc(O)cc2)cc1C | -15% | -5% | -2% | -1% | 1% | -6%
CCN(CC)c1ccc(C=C2C(=O)OC3(CCCC3)OC2=O)cc1 | -15% | 4% | 1% | 3% | 50µM* | 3%
Cc1ccc(S(=O)(=O)N2CCC[C@H]2C(=O)OCCN2C(=O)c3ccccc3C2=O)cc1 | · | 21% | · | · | -1% | ·
CCN(CC)c1ccc2nc3c4ccccc4c(=O)cc-3oc2c1 | · | -20% | -22% | · | ? | ·
Cc1cccc(OCC(=O)Nc2ccc(Cl)c(-c3nc4ccccc4[nH]3)c2)c1 | · | · | -11% | -2% | · | 7%
CCN1C(=O)/C(=C/C=C2\N(CC)c3cc(S(=O)(=O)N(C)C)ccc3N2c2ccccc2)SC1=S | 0.79µM* | -7% | 50% | 8% | ? | 6%
CC1CCN(S(=O)(=O)c2ccc3c(c2)CCC(=O)N3CC(=O)Nc2cccc(C#N)c2)CC1 | · | 4.7µM* | -11% | 0% | · | 4%
Cc1ccccc1Nc1nnc(-c2ccc(C)c(S(=O)(=O)NCC3CCCO3)c2)c2ccccc12 (stereo unspecified) | · | · | -4% | -3% | · | 6%
COc1ccc(NC(=O)CSc2nc(-c3ccc(F)cc3)c3cccc(C)c3n2)cc1 | · | · | -3% | -2% | · | -3%
Cc1ccc(NC(=O)/C(=C\c2ccc([N+](=O)[O-])cc2)NC(=O)c2ccccc2)cc1 | 12% | 14% | -4% | 2% | 3% | 1%
O=S(=O)(Nc1ccc(Cl)cc1NS(=O)(=O)c1ccccc1)c1ccccc1 | · | · | · | · | -10% | ·
O=c1c2cc(Br)cc(Br)c2oc2nc3n(c(=O)c12)CCCS3 | -7% | 2% | -5% | -7% | · | -4%
Nc1cc([N+](=O)[O-])ccc1O | -7% | 0% | -7% | 0.11µM*![quencher] | ? | 7%[201 µM]
Cc1cccc(N2CCN(S(=O)(=O)c3ccc4c(c3)CC(=O)N4C)CC2)c1C | · | 23% | -6% | 22µM*[quencher] | -3% | -7%
SMILES | RECQ1 inh | APEX1 inh | BLM helicase inh | TR SRC2 fluor cs | WRN helicase inh | TRb-SRC2 inh
O=C1C(=O)c2ccc(-c3ccccc3)cc2-c2ccccc21 | -7% | 1% | 8.9µM* | -2% | -1%[11.6 µM] | ?
COc1ccccc1NC(=O)CN1C(=O)CC(c2ccc(C)c(C)c2)=Nc2ccccc21 | · | · | -8% | -1% | · | 1%
CCN(C(=O)C(NS(=O)(=O)c1cccc2nsnc12)c1ccccc1)c1ccccc1 (stereo unspecified) | · | · | -2% | -3% | · | 6%
COc1ccccc1C(=O)Nc1ncc2c(n1)CC(c1ccco1)CC2=O (stereo unspecified) | ? | 18µM* | -20% | -22% | -6%[11.6 µM] | 4%
Fc1ccc(C2=CC(c3ccc(F)cc3)n3c(nc4ccccc43)N2)cc1 (stereo unspecified) | · | · | -3% | 2% | · | -1%
O=C1/C(=C\c2ccc(O)cc2)SC(=S)N1Cc1ccccc1 | · | -8% | -10% | · | -12%[11.6 µM] | ·
c1ccc(-c2noc(CN3CCc4sccc4C3)n2)cc1 | 8% | 0% | -2% | -2% | -3% | -8%
O=S(c1ccccc1O)S(=O)c1ccccc1O (stereo unspecified) | · | · | · | · | 14µM* | ·
COc1ccc(C2CCc3cc(OC)c(OC)cc3C2NC=O)cc1OC (stereo unspecified) | · | · | · | · | 12% | ·
O=C(CN1C(=O)/C(=C2\SC(=S)N(CCS(=O)(=O)O)C2=O)c2ccccc21)Nc1cccc(Br)c1 | · | 6.7µM* | -15% | · | 89µM* | ·
C#CCOCCOCCOCCNc1nc(N2CCN(C(=O)CCCCCCCCCCNC(=O)[C@@H](CCSC)n3cc(CCO)nn3)CC2)nc(N2CCN(C(=O)CCCCCCCCCCNC(=O)[C@H](CCCN=C(N)N)n3cc(C[C@@H](C)CC)nn3)CC2)n1 | · | ? | · | · | 50µM* | ·
CS(=O)(=O)Nc1cccc(-c2nc(N3CCOCC3)c3ccccc3n2)c1 | ? | -8% | 4% | -5% | · | -6%
CC(NC(=O)/C(C#N)=C/c1ccc([N+](=O)[O-])o1)c1ccccc1 (stereo unspecified) | · | 11% | -8% | · | 56µM* | ·
C#CCOCCOCCOCCNc1nc(N2CCN(C(=O)CCCCCCCCCCNC(=O)[C@H]([C@@H](C)CC)n3cc(CCCCN=C(N)N)nn3)CC2)nc(N2CCN(C(=O)CCCCCCCCCCNC(=O)[C@@H]([C@H](C)O)n3cc(C)nn3)CC2)n1 | · | ? | · | · | 56µM* | ·
CN(C)Cc1nnnn1-c1cccc(-n2nnnc2CN(C)C)c1 | -6% | 1% | 0% | -1% | 7% | -4%
COc1ccc(NCc2ccc([N+](=O)[O-])s2)cc1 | -5% | 32µM* | -6% | 0% | -13% | 10%
O=C1CSC(=S)N1N=Cc1ccccc1O | · | · | · | · | 22µM* | ·
Cc1ccccc1N1C(S)=C(C#N)C(=O)NC1c1ccco1 (stereo unspecified) | 25µM* | 14% | -27% | 2% | -8%[11.6 µM] | 3%
CCOc1ccc(NC(=S)Nc2ccc3nsnc3c2)cc1 | 1% | 6% | 4µM* | -5% | -5%[11.6 µM] | -7%
O=C(CSc1nc2ccccc2s1)N1c2ccccc2Sc2ccccc21 | 5% | 16% | -8% | -1% | -5% | 1%
